Assay results taken from PubChem BioAssay AID463173 (ICCB-Longwood Screening Facility, Harvard Medical School, 2010).
Screen size: about 52,000 compounds; about 1,700 (3.3%) were called active. This excerpt belongs to a sample that is enriched for actives. Unmarked numbers belong to inactive results. Rule as the data show it: active = survival mostly below about 52% (no sharp cut-off); inactive = mostly above about 56%.

system: Wild type; test: S. aureus survival, RN4220 and DeltatarO strains – OD600, teichoic acid synthesis inhibitors, primary screen (AID 463173); details: S. aureus RN4220 wild type/DeltatarO growth, OD600, 18 h, stronger effect = lower value, screened at 18.75 µg/mL (by protocol)

| Compound | survival |
| --- | --- |
| Cc1ccc(NC(=O)Cn2cc(C(=O)C3CCCCC3)c3ccccc32)cc1 | 87% |
| COc1ccc(CNC(=O)c2sc3nc4n(c(=O)c3c2C)CCCCC4)cc1 | 86% |
| COc1cccc(N2CCN(S(=O)(=O)c3ccc(-c4ccno4)cc3OC)CC2)c1 | 57% |
| COc1ccc(-c2nc(CSCC(=O)N3CCN(c4ccccc4F)CC3)c(C)o2)cc1 | 24% |
| COc1ccc(NS(=O)(=O)c2ccc3[nH]c4c(c3c2)CCCCC4)cc1 | 127% |
| Cc1c(C(=O)OCc2ccccc2)[nH]c2c1C(=O)CC(c1ccc(Cl)cc1)C2 (stereo not drawn) | 99% |
| CC(C)c1cc(C(=O)NC(C)c2ccccc2)no1 (stereo not drawn) | 81% |
| CC1CCN(S(=O)(=O)c2ccc3c(c2)N(C)C(=O)CC(=O)N3C)CC1 | 74% |
| CCOc1ccccc1NC(=O)Cn1nnc(C(=O)NCc2ccc(F)cc2)c1N | 101% |
| CCOC(=O)Cc1c(C)nc2c(-c3ccc(Cl)cc3)c(C(F)(F)F)nn2c1C | 49% |
| CC(C)COc1ccc(C(=O)Nc2cc3nn(-c4ccccc4)nc3cc2Cl)cc1 | 57% |
| O=C(c1ccco1)n1nc(-c2ccc(Cl)cc2)nc1NCc1ccc(F)cc1 | 70% |
| O=C(NCc1ccccc1)C(=O)NCC(c1ccco1)S(=O)(=O)c1ccccc1 (stereo not drawn) | 67% |
| Cc1ccc(-c2nc(S(=O)(=O)c3ccc(Cl)cc3)c(N3CCCCC3)o2)cc1 | 5% (active) |
| COc1ccc(NC(=O)CSc2nc3ccccc3n2CC(=O)NCc2ccc(F)cc2)cc1 | -6% (active) |
| COc1cccc(CNC(=O)c2ccc3c(c2)N(C)C(=O)C2CCCCN32)c1 (stereo not drawn) | 68% |
| COC(=O)c1ccc(NC(=O)C(=O)NCCc2csc3nc(-c4ccccc4F)nn23)cc1 | 60% |
| Cc1ccccc1-c1nnc(SCC(=O)N2CCCc3ccccc32)o1 | 15% (active) |
| COc1ccc(OCC(=O)Nc2cc(-c3nc4ccccc4o3)ccc2Cl)cc1 | 104% |
| CCCn1c2ccccc2c2cnn(CC(=O)NCCCOC(C)C)c(=O)c21 | -6% (active) |
| CCn1c(CNc2cccc(Cl)c2)nnc1SCc1ccccc1 | 105% |
| COC(=O)c1ccc(NC(=O)CC2C(=O)N(c3ccccc3)C(=O)N2Cc2ccc(F)cc2)cc1 (stereo not drawn) | 14% (active) |
| Cc1ccc(NC(=O)CCn2nc(-c3ccccc3)c3ccccc3c2=O)c(C)c1 | 75% |
| O=C(c1ccc2c(c1)N(Cc1cccc(Cl)c1)C(=O)c1ccccc1S2(=O)=O)N1CCc2ccccc21 | -3% (active) |

| Compound | survival |
| --- | --- |
| COc1ccc(S(=O)(=O)NCCc2csc(-c3ccc(F)cc3)n2)cc1F | 81% |
| Cc1c(Cl)cccc1-c1ccc(C(=O)Nc2ccc3oc(-c4cccnc4)nc3c2)o1 | 79% |
| O=c1c(N2CCN(c3cccc(C(F)(F)F)c3)CC2)csc2ccc(Cl)cc12 | 74% |
| Cc1ccc2nc(-c3ccccc3O)c(Nc3ccccc3C)n2c1 | 79% |
| CCOCCCN(Cc1ccco1)C(=O)c1cc2c(=O)[nH]c3ccc(C)cc3c2s1 | 127% |
| COc1cc(C2c3c(-c4ccccc4O)n[nH]c3C(=O)N2Cc2ccco2)ccc1OCC(C)C (stereo not drawn) | 43% |
| CC(=O)N1SC(N)=NC1c1ccccc1 (stereo not drawn) | 111% |
| Cc1cccc(NC(=O)CSc2nc3ccccc3nc2N2CCC(C)CC2)c1 | -9% (active) |
| COc1ccc(-c2noc(CN(C)S(=O)(=O)c3c(C)cc(C)cc3C)n2)cc1OC | 78% |
| CC1CCc2onc(C(=O)N3CCN(c4ccccc4)CC3)c2C1 (stereo not drawn) | 121% |
| O=C1CC2C(=O)NCCN2C(=NC(=O)c2ccc(Cl)cc2)N1 (stereo not drawn) | 100% |
| CCc1nn(CC(=O)NCCc2ccc(OC)c(OC)c2)c(=O)c2cc3occc3n12 | 147% |
| CCCOc1ccc(CC2C(=O)Nc3ccc(Br)cc32)cc1 (stereo not drawn) | -7% (active) |
| CCCN(CCC)CCCNC(=O)c1cc2c(-c3ccc(Cl)cc3)nn(C)c2s1 | 95% |
| CCOc1ccc(CNC(=O)c2ccc3c(c2)nc2n3CCOC2)cc1 | 57% |
| CCOC(=O)c1c(S(=O)(=O)N2CCC(C(=O)Nc3ccc(C)cn3)CC2)c(C)n(C)c1C | 70% |
| CCC1Oc2ccccc2N(CC(=O)NCc2ccc(C)cc2)C1=O (stereo not drawn) | 77% |
| Cc1cc(C)c(Cn2c3ccccc3c3cnn(CC(=O)NC4CCCCCC4)c(=O)c32)c(C)c1 | 127% |
| CCOC(=O)N1CCc2c(sc(NCc3sccc3C)c2C(=O)Nc2cc(Cl)ccc2OC)C1 | 80% |
| COCCCNC(=O)C1CCCN(C(=O)c2cnn(-c3ccc(F)cc3)c2-n2cccc2)C1 (stereo not drawn) | 128% |
| COc1ccc(NC(=O)C(CC(C)C)NC(=O)C2CCCCC2)c(OC)c1 (stereo not drawn) | 63% |
| Cc1ccc(-c2onc(C)c2C)cc1S(=O)(=O)NCc1cccs1 | 119% |
| Cc1cc(C)n(-c2nc3ccccc3nc2Nc2ccc(N(C)C)cc2)n1 | 2% (active) |
| Cc1ccccc1NS(=O)(=O)c1ccc2[nH]cc(C(=O)N3CCCC3)c(=O)c2c1 | 99% |

| Compound | survival |
| --- | --- |
| CCc1cnc2c(c1SCC(=O)NCc1ccc(C)cc1)c(=O)n(C)c(=O)n2C | 67% |
| OCc1nc2ccccc2n1Cc1c(F)cccc1Cl | 98% |
| CCCN1CCN(C(=O)Cn2c(-c3cccs3)cc3cc(F)ccc32)CC1 | 85% |
| COc1cccc(OCC(=O)NC2CC(=O)N(c3cccc(OC)c3)C2)c1 (stereo not drawn) | 124% |
| O=C(CSc1nnc(-c2cccs2)o1)Nc1cccc(C(F)(F)F)c1 | 71% |
| COc1ccc(NC(=O)Cn2cnc3ccc(S(=O)(=O)N4CCC(C)CC4)cc3c2=O)cc1Cl | 158% |
| Cc1nc2cc(NC(=O)Nc3ccccc3Cl)ccc2n1C | 109% |
| Cc1cccc(C2C=C(c3ccc(C)c(C)c3)Nc3nnnn32)c1 (stereo not drawn) | 1% (active) |
| Cc1ccc(OCCCCn2nnc3sc4c(c3c2=O)CCC(C)C4)cc1 (stereo not drawn) | 94% |
| Cc1cccc(Cn2c(-c3cccs3)nc3ccccc32)c1 | -6% (active) |
| CCN1CCN(CCCNC(=O)c2ccc3c(c2)sc2nc(-c4ccc(OC)cc4)cn23)CC1 | 82% |
| CCN(C(=O)c1cn(-c2ccc(OC)cc2)c(=O)c2ccccc12)c1cccc(Cl)c1 | 119% |
| CCOC(=O)CSc1nc2cc3c(cc2c(=O)n1CCCC(=O)NCCc1ccc(OC)c(OC)c1)OCO3 | -4% (active) |
| COc1cc2[nH]c(=O)n(CCCC(=O)NCc3ccc(Cl)cc3)c(=O)c2cc1OC | 90% |
| Cc1cccc(Cn2c(COc3ccccc3)nc3ccccc32)c1 | -11% (active) |
| N#CCOc1nc(OCC#N)nc(OCC#N)n1 | -1% (active) |
| COc1ccc(C(=O)/C=C/c2cn(CC(O)CN3CCc4ccccc43)c3ccccc23)cc1OC (stereo not drawn) | 87% |
| O=C(CSc1n[nH]c(-c2ccccc2)n1)NCCCc1ccccc1 | 69% |
| Cc1cc(C)cc(NC(=O)CSc2oc(-c3cccs3)nc2S(=O)(=O)c2ccc(Br)cc2)c1 | 75% |
| COc1ccc(CNS(=O)(=O)c2ccc(C(=O)N(C)C)s2)cc1 | 87% |
| CCC(CO)Nc1ncnc2c1cnn2-c1ccc(C)cc1 (stereo not drawn) | -6% (active) |
| COc1ccc(NC(=O)c2ccc(CNS(=O)(=O)c3ccc4c(c3)C(C)(C)C(=O)N4C)cc2)cc1 | 114% |
| Cc1ccc(-n2ncc(C(=O)NCc3ccc4c(c3)OCO4)c2C2CCN(C(=O)OC(C)(C)C)CC2)cc1C | 82% |
| CCOc1cccc(C2Nc3ccccc3-c3cc(C)nn32)c1O (stereo not drawn) | 145% |

| Compound | survival |
| --- | --- |
| COc1ccc(CNS(=O)(=O)c2cc3c(cc2C)n(C)c(=O)c(=O)n3C)cc1 | 77% |
| CCOC(=O)c1cc(C)n(CC2CCC(C(=O)Nc3cccc(C(C)=O)c3)CC2)c1C (stereo not drawn) | 79% |
| O=C(CCSCc1ccc(Cl)cc1)NCCc1ccccc1 | -6% (active) |
| CCC(CC)C(=O)N1CCN(Cc2ccccc2)CC1 | 108% |
| Cc1cc(C)cc(NS(=O)(=O)c2ccc3c(c2)OCC(C(=O)N2CCCC2)O3)c1 (stereo not drawn) | 78% |
| Cc1cccc(NC(=O)CN2c3ccccc3S(=O)(=O)c3ccccc32)c1C | -3% (active) |
| COCCNC(=O)CSc1nnc(-c2ccc(OC)c(OC)c2)c(-c2ccc(OC)c(OC)c2)n1 | 68% |
| CCCCN(CC)C(=O)CSc1nc2n[nH]c(C)c2c(=N)n1-c1cccc(C)c1 | 78% |
| CCn1cc2nc(SCc3c(F)cccc3Cl)n(CCc3ccccc3)c(=O)c2n1 | 64% |
| O=C(Nc1nnc(S(=O)(=O)N2CCc3ccccc32)s1)c1ccccc1Cl | 23% |
| COCCCNC(=O)c1ccc(Cn2c(=O)c3ccccc3n(CC(=O)Nc3c(C)cccc3C)c2=O)cc1 | 83% |
| Cc1ccc(NC(=O)Cn2nc(C)n3cccc3c2=O)c(C)c1 | 95% |
| CCCNC(=O)c1cnc2c(-c3ccc(OCC)c(OCC)c3)c(C)nn2c1-c1ccccc1 | 76% |
| CC(C)NC(=O)c1nc2ccccc2s1 | 120% |
| Cc1cccc(N2CCN(CCCNC(=O)Cn3ncc4c([nH]c5ccccc54)c3=O)CC2C)c1 (stereo not drawn) | 101% |
| Cc1ccc(NC2=NCC(=O)N2C2CCCC2)cc1C | 104% |
| CCn1nnc2cc(C(=O)Nc3cccc(Cl)c3)ccc21 | 87% |
| Cc1scc(-c2ccccc2)[n+]1CCO | 109% |
| CCCN1CCN(CCCNC(=O)c2ccc3c(c2)sc2nc(-c4ccc(C)cc4)cn23)CC1 | 20% |
| CCN(CC)C(=O)Cn1c(=O)sc2ccccc21 | 105% |
| COc1ccc2c(c1)Cc1sc(NC(=O)c3cccc(C)c3)nc1-2 | 7% (active) |
